High-throughput results: PubChem, National Center for Advancing Translational Sciences (NCATS)
SW480 rerep = A quantitative high throughput screen for small molecules that induce DNA re-replication in SW480 colon adenocarcinoma cells. SW480 DNA re-replication, Hoechst DNA content imaging, 48 h. Potency, µM (top dose mostly 46.1 µM), for inactives: at the highest dose re-replication activation, hits mostly activators. 340,000 compounds, 1.8% hits; further: % of control where 0% means no effect; nearly all actives have a fitted effect of over 55% in size
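Readout is total intensity of Hoechst-stained nuclei, excited at 405 nm and collected at 500-530 nm. Compound treatment lasted 48 hr at 37 C in 5% CO2 before staining.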
KB-3-1 tox = qHTS assay for MDR1-selective chemotherapeutics: Primary screen using the parental adenocarcinoma cell KB-3-1; KB-3-1 viability, CellTiter-Glo ATP luminescence, 72 h; 400,000 compounds, 1.4% hits; Potency, µM (top dose mostly 46.1 µM), hits mostly cytotoxic; further: on the % scale 0 is the no-effect control and ±100 the full control effect; nearly all actives have a fitted effect of over 60% in size
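Parental KB-3-1 viability, qHTS format: 72 h compound exposure, 37 °C; CellTiter-Glo; media-only wells and DMSO plates as controls; concentration-effect fits on corrected data.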
PINK1 expr mod = A Quantitative High throughput Screen to Identify Chemical Modulators of PINK1 Expression; PINK1 immunofluorescence, high-content cytometry, 24 h; Potency, µM (series often up to 76.6 µM), for inactives: at the top dose activation (PINK1 increase), actives largely listed as activators; 410,000 compounds, 0.2% hits; active means well fitted activation curve with a large enough effect; inconclusive means small, poorly fitted or top-dose-only effect; cell line not stated here; further: % of control where 0% means no effect; nearly all actives have a fitted effect of over 65% in size
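Readout is PINK1 immunofluorescence, quantified alongside mitochondrial, cell and nuclear markers by laser-scanning microplate cytometry. Cells from a stable line were exposed to compound titrations (5 concentrations) for 24 hours, with CCCP controls.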
MCF10A rereplic = A quantitative high throughput screen for small molecules that induce DNA re-replication in MCF 10a normal breast cells | AID 624296, 2012 | MCF 10A DNA re-replication, Hoechst nuclear intensity, 48 h | 350,000 compounds, 2.9% hits | Potency, µM (highest dose often 46.1 µM), without a hit: at the top dose activity, positive = re-replication, usual class: activators; further: % of control where 0% means no effect; nearly all actives have a fitted effect of over 50% in size
PTAP TSG101 blk = qHTS Assay for Iinhibitors of HIV-1 Budding by Blocking the Interaction of PTAP/TSG101. Tumor susceptibility gene 101 protein (Homo sapiens), Q99816. Fluorescence polarization, FITC-PTAP peptide / Tsg101 binding. Potency, µM (doses to about 115 µM), inactives show at the top dose activity change, negative = inhibition, hits mostly inhibitors. 340,000 tested, under 10 active; active means well fitted inhibition curve with a large enough effect in the main read-out, with a control signal flat, not every such curve was filed as active; inconclusive means small, poorly fitted or top-dose-only effect, or effect the other way, or a change in a side signal; inactive means no such curve, though single readings can be large or run the other way; further: % of control where 0% means no effect
Target sequence (Q99816 whole entry, looked up): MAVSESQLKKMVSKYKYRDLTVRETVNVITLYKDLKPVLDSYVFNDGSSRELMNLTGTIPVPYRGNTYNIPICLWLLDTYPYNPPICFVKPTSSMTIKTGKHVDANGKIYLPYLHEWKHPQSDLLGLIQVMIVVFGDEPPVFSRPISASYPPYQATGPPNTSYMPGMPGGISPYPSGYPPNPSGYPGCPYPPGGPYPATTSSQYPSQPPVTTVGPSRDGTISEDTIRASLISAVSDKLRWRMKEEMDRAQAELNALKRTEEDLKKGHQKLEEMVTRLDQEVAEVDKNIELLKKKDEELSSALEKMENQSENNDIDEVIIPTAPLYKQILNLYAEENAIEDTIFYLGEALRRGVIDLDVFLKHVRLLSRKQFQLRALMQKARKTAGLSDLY
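Compounds were pin-transferred onto Tsg101 binding domain (10 uM final) in HEPES pH 7.5 buffer, then FITC-PTAP peptide was added at 50 nM final. After 20 min at RT, polarization reported peptide displacement across a qHTS concentration series.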
KB-V1 MDR tox = qHTS assay for MDR1-selective chemotherapeutics: Primary screen using the drug-selected MDR subline cells KB-V1; Potency, µM (titrated, usually from 46.1 µM), hits mostly cytotoxic; AID 1347076, 2019; KB-V1 MDR cells viability, CellTiter-Glo, 72 h; 400,000 compounds, 3.4% hits; further: on the % scale 0 is the no-effect control and ±100 the full control effect; nearly all actives have a fitted effect of over 60% in size
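KB-V1 cells (P-gp-expressing MDR subline of KB-3-1) in phenol-red-free DMEM with 10% FBS were exposed to library compounds over a concentration series for 72 h at 37 degrees C. Viability read by CellTiter-Glo luminescence; concentration-effect curves fitted after normalization.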
The depositor's hits bear a star; i = inactive; ? = inconclusive; nt = no result shown; [ ] = remark or other dose. Rows were chosen to be rich in hits. Some 6.8% of all compounds tested hit in one or more screens of this group. Unless noted, the call rests on the fitted dose curve; in most records, active means well fitted curve in the direction sought with a large enough effect; inconclusive means small, poorly fitted or top-dose-only effect, or another doubt; inactive means no such curve, though single readings can be large; an effect the other way counts as inactive or inconclusive. Potency means the concentration at half of the fitted maximal effect.

SMILES	SW480 rerep	KB-3-1 tox	PINK1 expr mod	MCF10A rereplic	PTAP TSG101 blk	KB-V1 MDR tox
CC1CCCN(C(=O)CSc2cnc3ccccc3n2)C1 (stereo not drawn)	-20.2%	i	7.0%[38.3 µM]	?	-5.8%	9.2µM*
O=C(CCl)Nc1ccc(N2CCCCCC2)cc1	20.6µM*	?	-2.4%	14.6µM*	-5.4%	i
Cc1nn(-c2ccccc2)c(N)c1N=Nc1ccccc1	?	?	13.3%	?	-1.7%	?
Cc1ccc(NC(=S)N(CCN(C)C)Cc2cc3cccc(C)c3[nH]c2=O)cc1	20.6µM*	i	2.8%	?	-0.2%	3.26µM*
CCN1C(=O)c2cccc3c(S(=O)(=O)Nc4ccccc4)ccc1c23	13.4%	?	10.9%	23.1µM*	-2.6%	11.6µM*
COc1cccc(CNC(=O)C2CCN(C(=O)N3CCOc4ccc(Cl)cc43)CC2)c1OC	nt	i	-1.4%	nt	nt	i
Cn1cc([N+](=O)[O-])c(C(=O)Nc2ccc(-c3nc4ccccc4o3)cc2)n1	?	18.4µM*	-0.7%	3.66µM*	-7.8%	11.6µM*
Cc1ccc(CSC2=Nc3ccccc3C3=NC(CC(=O)NCc4cccs4)C(=O)N23)c(C)c1 (stereo not drawn)	nt	i	-0.2%	nt	nt	i
CC(C)c1nn2c(N)c(/C=C3\C=Nc4ccccc43)c(=O)nc2s1	-2.9%	i	1.3%	?	-3.5%	i
COc1ccc(/C=C(\C#N)c2nc3ccccc3[nH]2)cc1O	?	i	8.3%	?	-0.8%	i
COc1ccc(NC(=O)C(=O)NCC2(c3ccccc3)CCCC2)c(OC)c1	nt	nt	1.1%	nt	nt	nt
CCc1c(C)nc2ncnn2c1N1CCC(C(=O)Nc2cccc(C(C)=O)c2)CC1	7.3%	?	-4.0%[38.3 µM]	10.0%	-7.0%	?
CCCOc1ccc(OCCOCCNCc2ccccc2)cc1	?	i	6.3%	?	-4.3%	8.2µM*
O=C(NCc1ccco1)C1CC(c2cc(C(F)(F)F)cc(C(F)(F)F)c2)=NO1 (stereo not drawn)	13µM*	4.11µM*	2.5%	6.51µM*	2.2%	10.3µM*
COc1ccccc1N1CCN(C(=O)c2cc3c(=O)n(Cc4cccs4)ccc3nc2C)CC1	nt	i	0.5%	nt	nt	i
Cc1ccc(C(=O)COC(=O)c2cn3ccccc3n2)cc1	14.9%	i	1.3%	0.581µM*	-2.7%	?
C#CCOCCOCCOCCNc1nc(N2CCN(C(=O)CCCCCCCCCCNC(=O)[C@H](CCCCN)n3cc(C[C@@H](C)CC)nn3)CC2)nc(N2CCN(C(=O)CCCCCCCCCCNC(=O)[C@@H]([C@H](C)O)n3cc(C)nn3)CC2)n1	19.8%[9.22 µM]	?	-2.0%	11.6µM*	14.4%	9.2µM*
CCOc1ccc(CNC(=O)c2cc3oc4ccccc4c3n2C)cc1	-4.9%	?	-0.5%	6.3%	-11.5%	?
O=C(c1ccc([N+](=O)[O-])cc1)N1CCN(c2ccc(Nc3ccccc3)nn2)CC1	nt	nt	3.6%	nt	nt	nt
CCOC(=O)c1c(-c2ccccc2)nc2ccc(C)cn12	-6.7%	i	-1.3%	15.8%	-13.5%	20.6µM*
CCCn1c(=O)n(-c2ccccc2Cl)c(=O)c2sc3ccccc3c21	nt	i	-0.2%	nt	nt	i
CCOCCc1nn2c(=O)cc(COC(=O)c3ccccc3NC(=O)C3CCCCC3)nc2s1	nt	i	2.4%	nt	nt	i
Cc1cccc(C)c1NC(=O)Cn1nnc(S(=O)(=O)c2ccccc2)c1N	nt	nt	6.2%	nt	nt	nt
CC1(C)OC2C(CO)OC(n3cnc4c(=S)nc(N)[nH]c43)C2O1 (stereo not drawn)	nt	?	-0.2%	nt	nt	?
CCC(C)NC(=O)CC(NS(=O)(=O)c1ccc(C)cc1)c1ccc(OC)cc1 (stereo not drawn)	-692.1%	i	0.3%	-80.8%	-4.5%	8.2µM*
SMILES	SW480 rerep	KB-3-1 tox	PINK1 expr mod	MCF10A rereplic	PTAP TSG101 blk	KB-V1 MDR tox
COc1ccc(-c2cc3nc(C)c(CCC(=O)N4CCN(c5ccc(F)cc5)CC4)c(C)n3n2)c(OC)c1	nt	i	2.2%	nt	nt	i
O=C(Nc1ccc(-c2nc3ccccc3o2)cc1)c1ccc(N2CCOCC2)c([N+](=O)[O-])c1	?	i	?	14.8%	-9.9%	i
O=C(Nc1ccc(-c2nc3ncccc3o2)cc1)c1ccc([N+](=O)[O-])o1	2.31µM*	?	-1.1%	2.91µM*	-0.4%	i
S=C(NCCN1CCCCC1)Nc1ccccc1	-7.0%	i	0.1%	5.2%	-5.3%	i
CC(C)c1ccc(NC(=O)c2ccc(Br)o2)cc1	3.7%	i	2.5%	27.3%	-0.5%	i
CCOC(=O)c1c(NC(=O)c2ccc(N3C(=O)C4C5C=CC(C5)C4C3=O)cc2)sc2c1CCCC2 (stereo not drawn)	2.8%	i	4.4%	?	0.5%	16.4µM*
COc1ccccc1Cc1nc2ccccc2nc1SCC(=O)N1CCC(C)CC1	nt	i	-0.5%	nt	nt	i
O=Cc1c(Sc2ccccn2)nc2ccccn2c1=O	13.1%	?	0.0%	2.2%	-6.1%	i
Cc1ccc(NC(=O)c2nc(S(C)(=O)=O)ncc2N(Cc2ccc(C(C)(C)C)cc2)Cc2ccco2)cc1C	nt	i	1.2%	nt	nt	i
O=C(CNC(=O)c1ccccc1F)NCCN1C(=O)S/C(=C\c2ccccc2Cl)C1=O	-5.1%	i	1.2%	4.3%	-0.8%	?
COc1ccc(OC)c(CNC(=O)Nc2cn(CC(C)C)c(=O)c3ccccc23)c1	nt	i	-3.4%	nt	nt	i
O=C(CNC(=O)C1CCCCC1)OCC(=O)c1ccc(C2CCCCC2)cc1	nt	i	1.1%	nt	nt	i
CSC1SCC2C(=O)N(C)C(C(C)C)C(=O)OCC(NC(=O)c3cnc4ccccc4n3)C(=O)NC(C)C(=O)N(C)C1C(=O)N(C)C(C(C)C)C(=O)OCC(NC(=O)c1cnc3ccccc3n1)C(=O)NC(C)C(=O)N2C (stereo not drawn)	-1.3%	i	-2.0%	3.7%	0.1%	1.64µM*
COc1ccc(C(=O)c2cn(CC(=O)Nc3ccc4c(c3)OCCO4)c3ccc(OC)cc3c2=O)cc1	nt	i	2.7%	nt	nt	i
CC(c1ccco1)N(C(=O)c1cc(Cl)cc(Cl)c1)c1ccccn1 (stereo not drawn)	-12.9%	i	-0.4%	2.6%	-5.7%	?
COc1cc(C(=O)NCC(c2ccco2)N2CCCC2)ccc1OCc1c(C)noc1C (stereo not drawn)	2.8%	?	2.0%	-0.1%	-6.1%	10.3µM*
CCN1C(=O)c2cccc3c(NC(=O)c4ccccc4)ccc1c23	-7.7%	i	4.0%	-0.2%	7.6%	i
